Results on eight molecules are retold here after ChEMBL document CHEMBL3988442, “University of Dundee, Small-Polar-MMV Screening Library” (2021).

Holding throughout (parameters): scale not given: direction of the effect not stated beside the values
Test [1] has as its target Protein translocase subunit SecA (Escherichia coli (strain K12)) (UniProt P10408). In words: Assay to Identify E. coli SecA ATPase Inhibitors. The note with it: 30 µM. The class given is functional.
Test [2] concerns the target T1, Ubiquitin-activating enzyme e1, putative (Leishmania donovani (strain BPK282A1)) (UniProt E9BSI1).
T1 sequence (whole entry): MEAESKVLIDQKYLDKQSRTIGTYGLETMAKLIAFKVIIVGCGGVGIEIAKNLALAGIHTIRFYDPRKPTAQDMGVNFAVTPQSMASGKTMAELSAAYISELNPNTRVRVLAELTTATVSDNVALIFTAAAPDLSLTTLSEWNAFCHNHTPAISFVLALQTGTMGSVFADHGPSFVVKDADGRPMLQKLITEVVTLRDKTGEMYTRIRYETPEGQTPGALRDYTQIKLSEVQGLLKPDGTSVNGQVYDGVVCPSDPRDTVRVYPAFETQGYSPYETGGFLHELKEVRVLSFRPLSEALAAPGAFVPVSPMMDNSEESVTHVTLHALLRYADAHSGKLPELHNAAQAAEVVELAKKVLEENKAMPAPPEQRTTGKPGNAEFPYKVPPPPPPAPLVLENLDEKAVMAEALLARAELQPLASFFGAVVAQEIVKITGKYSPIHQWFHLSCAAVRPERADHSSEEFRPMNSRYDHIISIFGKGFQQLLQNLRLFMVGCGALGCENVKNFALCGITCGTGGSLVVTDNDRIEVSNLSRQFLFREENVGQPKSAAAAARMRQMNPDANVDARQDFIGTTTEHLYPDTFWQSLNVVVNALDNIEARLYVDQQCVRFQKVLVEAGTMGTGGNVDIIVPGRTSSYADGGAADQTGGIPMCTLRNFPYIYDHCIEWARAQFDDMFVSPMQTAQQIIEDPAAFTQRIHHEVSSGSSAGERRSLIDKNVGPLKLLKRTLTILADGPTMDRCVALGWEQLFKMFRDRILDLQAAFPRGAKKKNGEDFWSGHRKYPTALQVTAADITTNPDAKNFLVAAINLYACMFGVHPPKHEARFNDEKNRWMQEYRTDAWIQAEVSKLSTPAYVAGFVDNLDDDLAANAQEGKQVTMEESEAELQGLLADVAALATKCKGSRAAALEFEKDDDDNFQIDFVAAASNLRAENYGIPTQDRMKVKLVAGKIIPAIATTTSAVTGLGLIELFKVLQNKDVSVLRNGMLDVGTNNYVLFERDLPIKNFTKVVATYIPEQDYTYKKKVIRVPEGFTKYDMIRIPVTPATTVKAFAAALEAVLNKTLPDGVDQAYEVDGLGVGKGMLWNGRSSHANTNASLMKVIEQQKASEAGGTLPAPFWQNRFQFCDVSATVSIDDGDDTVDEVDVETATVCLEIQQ
In words: Leishmania donovani Ubiquitin Activating Enzyme (LdE1). Format: functional. The note with it: 30 µM.

Test [3] addresses AMP-activated protein kinase, AMPK (Homo sapiens) (UniProt P54646+O43741+P54619+Q9UGJ0+Q9Y478+Q13131+Q9UGI9). In words: AMP-dependent Kinase enzyme assay. An in vitro enzyme assay that detects ADP turnover that is directly proportional to AMPK activity. This uses naive AMPK that is activated during the assay with MK-8722. The class given is functional. The note with it: 30 µM.

Test [4] concerns the target Sialic acid-binding Ig-like lectin 9 (Homo sapiens) (UniProt Q9Y336). Nature of the test: Hs-Siglec9 ALPHAscreen SOP 20170721. The note with it: 10 µM. On the technique in general: Alpha assays give light when donor and acceptor beads are brought close together.
For a further test, the system named is Trypanosoma cruzi. Nature of the test: Trypanosoma cruzi phosphomannomutase and mannose-1-phosphate guanylyltransferase assay. The class given is functional. The note with it: 10 µM.
In test [5] the target is T2, Arginase-2, mitochondrial (Homo sapiens) (UniProt P78540).
T2 sequence (whole entry): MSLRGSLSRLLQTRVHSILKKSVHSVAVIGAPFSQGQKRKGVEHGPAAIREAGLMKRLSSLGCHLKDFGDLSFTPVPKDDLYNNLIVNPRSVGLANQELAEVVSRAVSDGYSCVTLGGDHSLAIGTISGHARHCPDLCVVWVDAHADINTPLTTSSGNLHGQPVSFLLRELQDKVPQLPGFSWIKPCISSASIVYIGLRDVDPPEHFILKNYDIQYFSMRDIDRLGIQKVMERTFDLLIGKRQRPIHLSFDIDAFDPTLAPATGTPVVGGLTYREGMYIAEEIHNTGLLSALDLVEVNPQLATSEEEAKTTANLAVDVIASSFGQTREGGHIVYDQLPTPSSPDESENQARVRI
Nature of the test: in vitro enzyme assay to detect the production of urea directly proportional to the activity of Arginase II. Further: in the data most compounds retested in dose-response had high values. Format: functional. The note with it: 33.3 µM.

The target in test [6] is T3, Proteasome subunit beta (Trypanosoma cruzi) (UniProt O96673).
T3 sequence (whole entry): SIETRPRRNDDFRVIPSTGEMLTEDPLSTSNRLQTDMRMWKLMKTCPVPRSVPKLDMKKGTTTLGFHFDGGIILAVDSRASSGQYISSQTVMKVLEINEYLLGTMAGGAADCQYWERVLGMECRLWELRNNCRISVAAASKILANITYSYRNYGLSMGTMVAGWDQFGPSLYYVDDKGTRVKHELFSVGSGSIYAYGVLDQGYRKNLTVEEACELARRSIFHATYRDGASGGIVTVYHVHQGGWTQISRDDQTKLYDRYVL
Nature of the test: Trypanosoma cruzi proteasome chymotrypsin-like activity (TcProtChymo) assay. Further: in the data most compounds retested in dose-response had high values. Format: functional. The following applies: 9.37 µM.

The species named for another test is Homo sapiens. In words: To identify inhibition of the IFN signalling (Jak-Stat) pathway via expression of an eGFP reporter gene under the control of an IFN-stimulated response element (ISRE) containing MxA promoter. The class given is functional. The note with it: 30 µM. A general note: A reporter such as luciferase makes a cellular process visible.
Test [7] addresses T4, Tyrosyl-tRNA synthetase, putative (Trypanosoma cruzi (strain CL Brener)) (UniProt Q4DSP6).
T4 sequence (whole entry): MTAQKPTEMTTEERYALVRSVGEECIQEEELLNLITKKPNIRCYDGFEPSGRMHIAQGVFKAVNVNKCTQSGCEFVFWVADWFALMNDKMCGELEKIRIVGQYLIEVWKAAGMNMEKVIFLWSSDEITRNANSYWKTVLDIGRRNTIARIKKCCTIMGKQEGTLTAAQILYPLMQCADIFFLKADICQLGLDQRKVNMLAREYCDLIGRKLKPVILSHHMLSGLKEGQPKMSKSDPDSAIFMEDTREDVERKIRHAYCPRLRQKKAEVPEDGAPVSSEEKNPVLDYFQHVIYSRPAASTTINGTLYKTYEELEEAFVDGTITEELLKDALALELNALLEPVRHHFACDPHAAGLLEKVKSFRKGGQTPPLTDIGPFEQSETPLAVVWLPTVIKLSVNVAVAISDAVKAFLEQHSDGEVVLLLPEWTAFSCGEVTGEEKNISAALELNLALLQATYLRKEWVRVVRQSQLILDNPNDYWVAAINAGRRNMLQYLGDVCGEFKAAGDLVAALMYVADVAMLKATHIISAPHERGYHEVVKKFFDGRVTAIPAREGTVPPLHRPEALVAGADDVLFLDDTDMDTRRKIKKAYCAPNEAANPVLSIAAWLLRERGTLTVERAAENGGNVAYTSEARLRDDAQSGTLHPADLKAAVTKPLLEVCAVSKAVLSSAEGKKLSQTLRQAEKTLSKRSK
In words: Trypanosoma cruzi tyrosyl tRNA synthetase (TcYRS) _High Tyrosine SOP. Further: in the data most compounds retested in dose-response had high values. The class given is functional. The note with it: 30 µM.

For test [8], the target named is T4, Tyrosyl-tRNA synthetase, putative (Trypanosoma cruzi (strain CL Brener)). Nature of the test: Trypanosoma cruzi tyrosyl tRNA synthetase (TcYRS) SOP. The note with it: 30 µM. The class given is functional.
Test [9] deals with Chromo domain-containing protein 1 (Saccharomyces cerevisiae (strain ATCC 204508 / S288c) (Baker's yeast)) (UniProt P32657). In words: ScCHD-1 Enzyme Inhibition Assay. Further: in the data most compounds retested in dose-response had high values. The note with it: 30 µM. Format: functional.
Sequence of Chromo domain-containing protein 1 (Saccharomyces cerevisiae (strain ATCC 204508 / S288c) (Baker's yeast)) (P32657 whole entry, the tested form may be a part): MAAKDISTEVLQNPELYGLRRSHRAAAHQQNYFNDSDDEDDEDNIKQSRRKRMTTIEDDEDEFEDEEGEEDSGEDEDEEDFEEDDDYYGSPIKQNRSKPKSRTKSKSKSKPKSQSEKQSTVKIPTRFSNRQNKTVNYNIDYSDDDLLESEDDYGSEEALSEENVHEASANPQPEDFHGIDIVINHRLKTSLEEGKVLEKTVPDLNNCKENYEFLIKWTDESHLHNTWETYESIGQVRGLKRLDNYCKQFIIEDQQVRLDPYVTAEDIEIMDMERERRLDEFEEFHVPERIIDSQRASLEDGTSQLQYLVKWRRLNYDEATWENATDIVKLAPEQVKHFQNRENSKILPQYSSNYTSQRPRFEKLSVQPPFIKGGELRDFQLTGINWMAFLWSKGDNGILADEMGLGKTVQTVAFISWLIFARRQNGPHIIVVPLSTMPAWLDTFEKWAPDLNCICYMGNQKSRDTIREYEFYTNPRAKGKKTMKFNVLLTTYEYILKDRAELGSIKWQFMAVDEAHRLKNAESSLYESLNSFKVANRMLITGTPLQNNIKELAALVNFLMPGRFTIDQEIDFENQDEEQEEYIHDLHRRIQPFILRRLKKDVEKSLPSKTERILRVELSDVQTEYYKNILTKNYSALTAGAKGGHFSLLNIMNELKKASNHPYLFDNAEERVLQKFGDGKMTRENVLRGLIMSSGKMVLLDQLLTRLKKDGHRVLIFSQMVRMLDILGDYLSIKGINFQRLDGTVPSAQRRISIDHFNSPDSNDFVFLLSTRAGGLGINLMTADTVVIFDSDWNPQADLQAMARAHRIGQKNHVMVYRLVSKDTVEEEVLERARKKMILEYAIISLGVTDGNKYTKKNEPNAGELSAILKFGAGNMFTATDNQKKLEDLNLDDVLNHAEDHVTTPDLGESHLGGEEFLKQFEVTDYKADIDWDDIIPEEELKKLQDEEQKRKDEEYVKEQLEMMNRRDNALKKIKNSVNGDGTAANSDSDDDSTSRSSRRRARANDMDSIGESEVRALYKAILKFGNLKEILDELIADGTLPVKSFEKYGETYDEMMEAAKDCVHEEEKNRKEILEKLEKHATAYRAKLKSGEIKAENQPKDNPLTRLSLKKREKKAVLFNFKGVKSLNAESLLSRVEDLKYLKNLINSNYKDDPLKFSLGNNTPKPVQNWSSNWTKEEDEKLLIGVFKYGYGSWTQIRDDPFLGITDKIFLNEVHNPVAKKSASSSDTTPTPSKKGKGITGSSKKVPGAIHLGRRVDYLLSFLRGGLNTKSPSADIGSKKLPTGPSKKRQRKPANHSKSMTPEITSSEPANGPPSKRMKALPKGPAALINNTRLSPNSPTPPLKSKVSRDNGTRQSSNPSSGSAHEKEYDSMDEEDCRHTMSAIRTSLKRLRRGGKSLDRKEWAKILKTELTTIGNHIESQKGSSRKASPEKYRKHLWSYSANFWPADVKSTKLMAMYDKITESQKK

For some of these results: Results with a measured potency or affinity are listed apart.

Sequence of Protein translocase subunit SecA (Escherichia coli (strain K12)) (P10408 whole entry): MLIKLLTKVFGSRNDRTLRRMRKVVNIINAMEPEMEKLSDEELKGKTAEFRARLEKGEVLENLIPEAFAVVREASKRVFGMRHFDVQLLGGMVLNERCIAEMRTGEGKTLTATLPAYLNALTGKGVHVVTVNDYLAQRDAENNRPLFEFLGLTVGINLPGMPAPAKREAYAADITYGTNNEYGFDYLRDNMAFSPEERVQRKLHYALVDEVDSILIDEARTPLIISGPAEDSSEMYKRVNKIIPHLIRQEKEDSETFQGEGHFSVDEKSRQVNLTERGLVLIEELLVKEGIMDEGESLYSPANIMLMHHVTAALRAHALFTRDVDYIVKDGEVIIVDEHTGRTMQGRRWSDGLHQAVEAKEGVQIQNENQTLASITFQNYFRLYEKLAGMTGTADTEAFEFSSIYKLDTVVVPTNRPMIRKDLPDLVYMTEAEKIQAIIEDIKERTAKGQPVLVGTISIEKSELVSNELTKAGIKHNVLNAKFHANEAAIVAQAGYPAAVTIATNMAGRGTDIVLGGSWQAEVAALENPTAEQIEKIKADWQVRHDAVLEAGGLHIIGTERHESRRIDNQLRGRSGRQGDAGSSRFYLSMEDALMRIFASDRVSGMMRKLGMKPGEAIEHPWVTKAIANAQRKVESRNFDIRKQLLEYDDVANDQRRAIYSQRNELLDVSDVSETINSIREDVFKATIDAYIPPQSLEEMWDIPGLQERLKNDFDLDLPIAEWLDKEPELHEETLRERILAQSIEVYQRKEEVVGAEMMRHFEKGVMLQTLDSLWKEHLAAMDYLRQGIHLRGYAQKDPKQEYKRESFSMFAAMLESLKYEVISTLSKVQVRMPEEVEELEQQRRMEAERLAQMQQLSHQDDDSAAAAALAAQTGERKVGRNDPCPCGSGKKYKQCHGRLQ
Sequence of Sialic acid-binding Ig-like lectin 9 (Homo sapiens) (Q9Y336 whole entry): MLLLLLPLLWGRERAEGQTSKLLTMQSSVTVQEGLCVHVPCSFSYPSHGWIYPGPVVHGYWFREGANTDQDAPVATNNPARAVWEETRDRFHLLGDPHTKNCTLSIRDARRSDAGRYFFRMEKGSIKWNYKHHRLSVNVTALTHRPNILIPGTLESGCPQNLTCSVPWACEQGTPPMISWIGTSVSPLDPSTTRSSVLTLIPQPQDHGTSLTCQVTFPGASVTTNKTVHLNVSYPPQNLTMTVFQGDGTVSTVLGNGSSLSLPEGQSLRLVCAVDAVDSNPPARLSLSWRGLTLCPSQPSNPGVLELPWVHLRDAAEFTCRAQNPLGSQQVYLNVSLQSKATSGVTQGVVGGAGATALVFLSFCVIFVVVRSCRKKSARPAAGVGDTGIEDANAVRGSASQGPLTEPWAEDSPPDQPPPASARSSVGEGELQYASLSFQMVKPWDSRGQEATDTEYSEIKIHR

For the molecule `CCCS(=O)(=O)N1CCC(NC(=O)c2ccc(Cl)s2)CC1`, the Percent Effect was -0.0871% in test [1]; 2.67% in test [2]; -1.87% in [3]; 5.67% in test [4]; 5.16% in the test on Trypanosoma cruzi; 9.9% in [5]. Besides, the Percent Effect was 3.14% in test [6]; -1.58% in the test listed under Homo sapiens; 8.2% in test [7]; 16.1% in test [8]; -3.77% in test [9].
`CN1CCCc2cc(CNC(=O)c3ccc(NC4CC4)nc3)ccc21`: the Percent Effect in test [1] is -1.41%; in test [2], 6.33%; in [3] it was 52%; in [4] it was 6.12%; in the test on Trypanosoma cruzi it was -0.923%; in [5], 2.8%. In addition, the Percent Effect was 0.515% in test [6]; -2.19% in the test listed under Homo sapiens; 6.25% in test [7]; 10.1% in [8]; -6.23% in [9].
Consider `CC(C)CCN1Cc2c(C(=O)O)ncn2-c2ccccc2S1(=O)=O`, for which the Percent Effect in test [1] is 0.538%; in test [2], 16.2%; in test [3], 16.3%; in test [4] it was -10.3%; in the test with Trypanosoma cruzi it was -3.42%; in [5], 0.319%. Besides, the Percent Effect in test [6] is 10.7%; in the test filed under Homo sapiens, 10.4%; in test [7], 4.32%; in test [8], 10.3%; in [9] it was -8.5%.
For the molecule `CSCCC(=O)N1CCCC1c1ccsc1` (stereo not drawn), the Percent Effect in test [1] was 0.213%; in [2], 9.72%; in test [3], 0.426%; in test [4], -10.9%; with Trypanosoma cruzi, -4.76%; in test [5] it was -1.32%. In addition, the Percent Effect in [6] turned out to be 18.8%; in the test filed under Homo sapiens, 30.2%; in test [7], 4.21%; in [8], 0%; in test [9], 103%.
Take `COc1ccc(CCNC(=O)NC2CCCC2)cc1OC`: the Percent Effect in test [1] was 0.159%; in [2] it was 8.11%; in test [3], -0.309%; in [4], 3.69%; with Trypanosoma cruzi, -1.16%; in [5], 3.33%. The Percent Effect is 13.3% in [6]; 6.13% in the test filed under Homo sapiens; 5.82% in test [7]; 9.76% in test [8]; -3.01% in test [9].
In the case of `O=C(c1ccccc1-c1ccccc1)N1CCOC2(CNCCOC2)C1` (stereo not drawn), the Percent Effect in [1] was -2.01%; in test [2] it was 8.11%; in test [3], -0.846%; in test [4] it was 7.99%; in the test on Trypanosoma cruzi it was 0%; in test [5], 4.76%. Also, the Percent Effect in test [6] is 17.9%; in the test filed under Homo sapiens, 1.86%; in test [7], 5.82%; in test [8], 14.6%; in test [9], -1.37%.
As to `O=C(c1ccc(F)cc1)N1C[C@@H]2OCCN(c3ncccn3)[C@@H]2C1`, the Percent Effect in test [1] was -5.16%; in test [2] it was 5.33%; in test [3], 3.73%; in [4], 9.86%; in the test with Trypanosoma cruzi, -5.02%; in test [5], -19.9%. For the same molecule, the Percent Effect in [6] was 5.98%; in the test filed under Homo sapiens, -2.35%; in [7] it was 2.08%; in test [8] it was 15%; in test [9] it was -9.01%.
With `O=C(NCc1ccco1)[C@@H]1CCO[C@@H]2CCN(c3ccncn3)C[C@H]21`, the Percent Effect in test [1] was 0.562%; in test [2], 2.67%; in [3], 2.84%; in test [4], 5.63%; in the test with Trypanosoma cruzi it was -5.02%; in [5], -56.5%. The Percent Effect in [6] is 5.64%; in the test listed under Homo sapiens, 3.81%; in test [7], 1.04%; in test [8] it was -25%; in test [9], -8.67%.
